Laboratory results: PubChem BioAssay
The source made the active and inactive calls. Unless noted, the rule behind the calls is not given here.

Key:
[1] = A549 cell viability effects, profiling panel, calcein-AM fluorescence, 48 h, basal (AID 1162); conditions: higher = more signal; note: test concentration not given here
[2] = adipocyte viability effects, profiling panel, cell-based, 3T3-L1 adipocytes, calcein-AM fluorescence, 48 h, basal (AID 1163); conditions: 3T3-L1 adipocytes viability, higher = more signal; note: test concentration not given here
[3] = HepG2 cell viability effects, profiling panel, calcein-AM fluorescence, 48 h, basal (AID 1164); conditions: higher = more signal; note: test concentration not given here
[4] = MM1S cell viability effects, profiling panel, calcein-AM fluorescence, 48 h, basal (AID 1165); conditions: higher = more signal;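 note: viability of MM1S multiple myeloma cells under basal unstimulated conditions; test concentration not given here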
[5] = basal RPMI8226 viability, no added stimulus, profiling panel, cell-based, calcein-AM fluorescence, 48 h, PK04 Diversity Set (AID 1166); conditions: RPMI8226 myeloma viability, higher = more signal;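 note: cells grown under basal conditions without added stimulus; test concentration not given here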
[6] = basal HepG2 mitochondrial membrane potential changes, profiling panel, cell-based, JC-1 fluorescence, 24 h, 100 nL compound (AID 1167); conditions: higher = more signal; note: test concentration not given here
[7] = basal 3T3-L1 adipocyte mitochondrial potential changes, profiling panel, cell-based, JC-1 fluorescence, 3T3-L1 adipocytes, 24 h, 100 nL compound (AID 1168); conditions: JC-1 mitochondrial fluorescence, higher = more signal, called active from +8 up or from −8 down; note: test concentration not given here
[8] = basal RPMI8226 mitochondrial membrane potential changes, profiling panel, cell-based, JC-1 fluorescence, 24 h, 100 nL compound (AID 1169); conditions: RPMI8226 myeloma, JC-1 mitochondrial potential fluorescence, higher = more signal; note: test concentration not given here
[9] = basal MM1S mitochondrial membrane potential changes, profiling panel, cell-based, JC-1 fluorescence, 24 h, 100 nL compound (AID 1170); conditions: higher = more signal; note: test concentration not given here
[10] = A549 lung cancer cell viability effects, profiling panel, resazurin fluorescence, 24 h, PK04 Diversity Set (AID 1171); conditions: higher = more signal, called active from +8 up or from −8 down; note: test concentration not given here
[11] = HepG2 liver cancer cell viability effects, profiling panel, resazurin fluorescence, 24 h, PK04 Diversity Set (AID 1172); conditions: higher = more signal; note: test concentration not given here
[12] = basal S. cerevisiae growth modulation, no modifier, primary screen, OD600, strain BY4716, 24 h, basal condition (AID 1173); conditions: OD600, 24 h, higher = more signal, called active from +8 up or from −8 down
[13] = MM1S myeloma cell viability, profiling panel, resazurin fluorescence, basal, 24 h, PK04 Diversity Set (AID 1174); conditions: higher = more signal, called active from +8 up or from −8 down;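 note: MM1S multiple myeloma cell line; test concentration not given here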
[14] = molecular target: Dihydroorotate dehydrogenase (quinone), mitochondrial (Plasmodium falciparum (isolate 3D7)) (UniProt Q08210); test: PfDHODH enzyme inhibitors, primary screen, biochemical, C-terminal His tag, absorbance 600 nm (AID 1175); conditions: DCIP absorbance 600 nm, higher = more signal, called active from +8 up or from −8 down;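 note: recombinant parasite enzyme with a five histidine tag at its C terminus; test concentration not given here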
[15] = P. aeruginosa biofilm formation inhibitors, primary screen, strain PAO1, LB-PBS medium, absorbance 600 nm (AID 1176); note: test concentration not given here; conditions: P. aeruginosa PAO1 growth/biofilm, A600, 12 h; higher = more signal
[16] = S. cerevisiae RM11-1a growth modifiers, primary screen, strain RM11-1a, OD600, basal, 24 h (AID 1177); conditions: OD600, 24 h, higher = more signal, called active from +8 up or from −8 down;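 note: cultures grown under basal conditions with no added stressor; test concentration not given here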
[17] = E. coli acrAB mutant growth effects, primary screen, E. coli filamentation inducers, strain DRC39, OD650, 24 h (AID 1178); conditions: higher = more signal, called active from +8 up or from −8 down;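 note: growth measured as culture turbidity by optical density at 650 nm; test concentration not given here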
[18] = E. coli acrAB mutant growth effects, primary screen, E. coli filamentation inducers, strain DRC39, OD650, 48 h (AID 1179);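 note: screen aims at cell division blockers that make cells filament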; conditions: E. coli DRC39 delta-acrAB growth, higher = more signal, called active from +8 up or from −8 down
[19] = RPMI8226 myeloma cell viability, profiling panel, resazurin fluorescence, basal, 24 h, PK04 Diversity Set (AID 1180); conditions: higher = more signal;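 note: RPMI8826 multiple myeloma cell line at 5000 cells per well; test concentration not given here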
[20] = molecular target: E3 ubiquitin-protein ligase XIAP (Homo sapiens) (UniProt P98170); test: XIAP binders, primary screen, biophysical, small-molecule microarray, fluorescence 635 nm (AID 1181); conditions: small-molecule microarray binding, higher = more signal;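 note: score merges 667 nm emission and signal to noise over triplicate slides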
Chain of E3 ubiquitin-protein ligase XIAP (Homo sapiens) (P98170 whole entry, looked up): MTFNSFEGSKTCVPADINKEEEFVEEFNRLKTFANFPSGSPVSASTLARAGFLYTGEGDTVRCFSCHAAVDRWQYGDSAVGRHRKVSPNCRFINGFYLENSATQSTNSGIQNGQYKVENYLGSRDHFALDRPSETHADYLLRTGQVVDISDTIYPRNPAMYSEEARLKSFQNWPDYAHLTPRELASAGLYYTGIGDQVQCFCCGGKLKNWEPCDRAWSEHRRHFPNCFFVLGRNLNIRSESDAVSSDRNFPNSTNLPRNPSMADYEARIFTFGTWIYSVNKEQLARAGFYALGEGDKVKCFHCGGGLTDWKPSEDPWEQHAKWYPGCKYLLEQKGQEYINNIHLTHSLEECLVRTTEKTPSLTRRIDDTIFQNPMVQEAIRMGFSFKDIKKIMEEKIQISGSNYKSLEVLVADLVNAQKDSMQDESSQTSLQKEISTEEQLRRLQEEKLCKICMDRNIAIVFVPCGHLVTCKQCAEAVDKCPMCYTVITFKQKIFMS

Chain of Dihydroorotate dehydrogenase (quinone), mitochondrial (Plasmodium falciparum (isolate 3D7)) (Q08210 whole entry, looked up): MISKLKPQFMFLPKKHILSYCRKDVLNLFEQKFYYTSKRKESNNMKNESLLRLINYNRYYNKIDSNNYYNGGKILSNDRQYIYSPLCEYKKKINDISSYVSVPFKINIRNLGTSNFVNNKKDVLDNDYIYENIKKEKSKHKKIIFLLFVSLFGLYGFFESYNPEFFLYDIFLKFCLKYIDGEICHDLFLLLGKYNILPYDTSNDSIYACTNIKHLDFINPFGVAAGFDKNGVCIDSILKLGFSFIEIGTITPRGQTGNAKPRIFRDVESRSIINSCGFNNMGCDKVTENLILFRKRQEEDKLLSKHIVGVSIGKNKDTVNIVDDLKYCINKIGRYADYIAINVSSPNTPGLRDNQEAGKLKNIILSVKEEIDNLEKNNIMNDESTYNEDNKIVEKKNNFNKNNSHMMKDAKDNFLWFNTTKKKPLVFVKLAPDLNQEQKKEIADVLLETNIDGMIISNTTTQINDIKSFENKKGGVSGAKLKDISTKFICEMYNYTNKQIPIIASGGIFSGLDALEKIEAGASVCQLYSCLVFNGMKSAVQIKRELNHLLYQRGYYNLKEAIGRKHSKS

| SMILES | z-score [1] | z-score [2] | z-score [3] | z-score [4] | z-score [5] | z-score [6] | z-score [7] | z-score [8] | z-score [9] | z-score [10] | z-score [11] | z-score [12] | z-score [13] | composite z-score [14] | z-score [15] | z-score [16] | z-score [17] | z-score [18] | z-score [19] | composite z-score [20] |
| --- | --- | --- | --- | --- | --- | --- | --- | --- | --- | --- | --- | --- | --- | --- | --- | --- | --- | --- | --- | --- |
| C=CCOC(=O)[C@H]1[C@@H]2C(=O)O[C@@H](c3ccccc3)[C@@H](c3ccccc3)N2[C@@H](c2ccc(OCCOC(=O)[C@H]3C[C@H]4C(=O)N[C@@H](CCCCNC(C)=O)C(=O)N4[C@H]3c3ccc(O)cc3)cc2)[C@]12C(=O)Nc1ccccc12 | 1.72 | 0.496 | 1.27 | -0.643 | 1.03 | -0.297 | -0.0783 (inactive) | -0.748 | -0.175 | 2.07 (inactive) | 2.07 | -1.68 (inactive) | 1.74 (inactive) | -0.875 (inactive) | 2.52 (inactive) | -2.05 (inactive) | 2.63 (inactive) | 2.11 (inactive) | 1.11 | 0.0013 |
| C[N+](C)(C)CCCCCCNC(=O)[C@H]1C[C@H]2C(=O)N[C@@H](Cc3ccccc3)C(=O)N2[C@H]1c1ccc(O)cc1 | -0.367 | -1.42 | 0.557 | 0.401 | 0.757 | -0.216 | 0.508 (inactive) | 0.21 | -0.79 | -0.0203 (inactive) | -0.324 | 0.119 (inactive) | 0.13 (inactive) | -0.673 (inactive) | -0.546 (inactive) | -0.0281 (inactive) | 0.962 (inactive) | 1.3 (inactive) | 0.201 | -0.162 |
| CC1=C[C@@]2(CO)C(=O)[C@]3(CO3)[C@@H]1[C@H]1[C@]2(C)C=C(CO)C(=O)[C@]12CO2 | 0.23 | 0.263 | -0.164 | -3.33 | -0.753 | -0.38 | -0.311 (inactive) | 0.249 | -2.11 | 0.474 (inactive) | 0.693 | -2.6 (inactive) | -0.54 (inactive) | -2.12 (inactive) | -0.614 (inactive) | -0.813 (inactive) | 0.477 (inactive) | 0.655 (inactive) | 0.483 | -0.227 |
| Cc1cc(C)c(C(O)C2C=CC3C(=O)N(c4ccccc4)C(=O)C3N2Nc2ccc(C(C)C)cc2)c(C)c1 (stereo not given) | -0.314 | 0.669 | 0.273 | -0.0101 | -0.792 | -1.37 | -1.13 (inactive) | -0.698 | 0.19 | -1.72 (inactive) | -1.47 | 0.626 (inactive) | -1.8 (inactive) | 0.68 (inactive) | 1.28 (inactive) | 1.58 (inactive) | -0.841 (inactive) | -0.876 (inactive) | -1.08 | -0.387 |
